# A number with no mark means an inactive call.
# Tests used:
# Assay in all cases: log2 ratio of Biotin-Ahx-Ub-VS probe labelling (fragment/DMSO); higher = less target engagement (more negative = stronger competition), active = hit call of the paper (q ≤ 0.05, log2 ratio ≤ -1)
# Settings in all cases: compound concentration: 200 uM; treatment time: 3 h
# USP42 = biological target: T1, USP42 (UniProt Q9H9J4)
# T1 sequence (whole entry): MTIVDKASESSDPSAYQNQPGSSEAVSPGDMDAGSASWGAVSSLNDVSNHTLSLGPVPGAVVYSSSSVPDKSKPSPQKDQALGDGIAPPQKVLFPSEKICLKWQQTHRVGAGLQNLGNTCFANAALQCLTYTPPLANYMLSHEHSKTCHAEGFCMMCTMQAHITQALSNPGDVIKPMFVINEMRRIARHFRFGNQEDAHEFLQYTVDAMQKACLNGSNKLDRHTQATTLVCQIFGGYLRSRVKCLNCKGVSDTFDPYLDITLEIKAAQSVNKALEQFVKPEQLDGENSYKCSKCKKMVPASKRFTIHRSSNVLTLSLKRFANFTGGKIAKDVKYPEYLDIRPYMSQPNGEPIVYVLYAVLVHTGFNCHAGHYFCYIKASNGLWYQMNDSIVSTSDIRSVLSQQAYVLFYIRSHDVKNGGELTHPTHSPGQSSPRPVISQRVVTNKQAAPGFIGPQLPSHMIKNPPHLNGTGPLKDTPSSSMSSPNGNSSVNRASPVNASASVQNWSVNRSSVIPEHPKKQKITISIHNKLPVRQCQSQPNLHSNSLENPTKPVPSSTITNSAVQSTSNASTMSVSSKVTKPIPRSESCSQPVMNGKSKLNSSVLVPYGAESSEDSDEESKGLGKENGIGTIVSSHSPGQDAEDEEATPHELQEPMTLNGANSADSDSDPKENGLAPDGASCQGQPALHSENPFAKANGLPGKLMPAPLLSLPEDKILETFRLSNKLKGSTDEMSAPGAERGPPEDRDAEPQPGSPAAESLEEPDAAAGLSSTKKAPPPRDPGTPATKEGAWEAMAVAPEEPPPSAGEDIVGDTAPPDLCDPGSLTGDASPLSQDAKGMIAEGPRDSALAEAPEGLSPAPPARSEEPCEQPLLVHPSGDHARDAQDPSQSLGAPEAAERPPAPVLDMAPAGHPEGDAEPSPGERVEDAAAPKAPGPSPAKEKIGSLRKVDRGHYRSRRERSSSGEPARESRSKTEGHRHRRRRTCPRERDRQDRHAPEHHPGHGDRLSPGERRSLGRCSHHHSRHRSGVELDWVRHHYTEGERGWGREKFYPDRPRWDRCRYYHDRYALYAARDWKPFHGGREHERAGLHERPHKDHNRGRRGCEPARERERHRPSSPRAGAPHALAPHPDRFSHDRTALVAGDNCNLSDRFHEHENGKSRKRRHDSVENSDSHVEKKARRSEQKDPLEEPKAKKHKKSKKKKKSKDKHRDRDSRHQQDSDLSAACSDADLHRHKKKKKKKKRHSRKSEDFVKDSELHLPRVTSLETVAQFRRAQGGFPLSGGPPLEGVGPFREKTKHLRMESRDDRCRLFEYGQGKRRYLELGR
# Procedure, shortened: (§1)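 HEK293T lysate (495 µg per sample, in Tris/CHAPS/IGEPAL buffer with protease inhibitors) was exposed in triplicate for 3 h to fragment at 200 µM or to vehicle, then to Biotin-Ahx-Ub-VS at 0.5 µM final for 1 h. Labelled DUBs were enriched on NeutrAvidin, digested with LysC and trypsin, and analysed by diaPASEF LC-MS/MS. Spectronaut label-free quantities were normalised to the global median, and values are average log2 ratios of fragment over vehicle from an unpaired t-test. Only proteins with ≥2 unique peptides were used.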
# USP46 = USP46 (UniProt P62068)
# Procedure, shortened: as §1
# USP47 = biological target: T2, USP47 (UniProt Q96K76)
# T2 sequence (whole entry): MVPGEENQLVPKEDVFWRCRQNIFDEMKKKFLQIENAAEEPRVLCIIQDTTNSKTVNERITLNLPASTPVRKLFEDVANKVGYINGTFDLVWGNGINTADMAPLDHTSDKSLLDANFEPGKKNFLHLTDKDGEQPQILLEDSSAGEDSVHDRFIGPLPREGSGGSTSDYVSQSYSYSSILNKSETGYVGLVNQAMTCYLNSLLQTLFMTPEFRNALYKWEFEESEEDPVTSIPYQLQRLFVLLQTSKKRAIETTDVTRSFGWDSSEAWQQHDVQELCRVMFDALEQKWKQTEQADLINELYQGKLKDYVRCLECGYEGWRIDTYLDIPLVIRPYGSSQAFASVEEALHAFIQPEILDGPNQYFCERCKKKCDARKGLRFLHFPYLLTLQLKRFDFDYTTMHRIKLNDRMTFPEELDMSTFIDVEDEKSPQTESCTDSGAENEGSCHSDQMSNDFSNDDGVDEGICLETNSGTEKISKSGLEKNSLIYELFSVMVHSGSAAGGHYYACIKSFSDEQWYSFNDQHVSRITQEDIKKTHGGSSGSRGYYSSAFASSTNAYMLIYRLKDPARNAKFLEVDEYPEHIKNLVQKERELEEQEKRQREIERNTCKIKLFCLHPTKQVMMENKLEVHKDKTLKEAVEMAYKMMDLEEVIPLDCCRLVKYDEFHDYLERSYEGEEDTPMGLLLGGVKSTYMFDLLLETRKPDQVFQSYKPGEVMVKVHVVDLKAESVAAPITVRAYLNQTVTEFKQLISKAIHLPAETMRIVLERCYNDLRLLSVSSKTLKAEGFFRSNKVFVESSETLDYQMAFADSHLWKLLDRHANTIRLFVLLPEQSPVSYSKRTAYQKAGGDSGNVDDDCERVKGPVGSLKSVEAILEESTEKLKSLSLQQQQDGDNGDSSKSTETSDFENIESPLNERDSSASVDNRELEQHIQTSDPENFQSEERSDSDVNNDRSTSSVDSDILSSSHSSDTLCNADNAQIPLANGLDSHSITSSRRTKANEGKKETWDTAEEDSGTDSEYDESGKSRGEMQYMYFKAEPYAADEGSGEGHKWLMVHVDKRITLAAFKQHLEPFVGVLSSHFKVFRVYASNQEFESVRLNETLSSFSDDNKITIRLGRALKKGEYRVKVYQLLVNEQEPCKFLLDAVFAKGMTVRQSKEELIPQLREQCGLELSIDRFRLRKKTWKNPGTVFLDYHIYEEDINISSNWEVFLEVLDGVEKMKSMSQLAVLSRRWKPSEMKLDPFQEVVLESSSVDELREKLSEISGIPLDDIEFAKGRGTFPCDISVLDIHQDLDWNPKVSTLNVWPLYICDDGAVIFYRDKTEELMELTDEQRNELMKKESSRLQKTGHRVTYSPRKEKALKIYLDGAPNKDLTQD
# Procedure, shortened: as §1
# USP48 = biological target: T3, USP48 (UniProt Q86UV5)
# T3 sequence (whole entry): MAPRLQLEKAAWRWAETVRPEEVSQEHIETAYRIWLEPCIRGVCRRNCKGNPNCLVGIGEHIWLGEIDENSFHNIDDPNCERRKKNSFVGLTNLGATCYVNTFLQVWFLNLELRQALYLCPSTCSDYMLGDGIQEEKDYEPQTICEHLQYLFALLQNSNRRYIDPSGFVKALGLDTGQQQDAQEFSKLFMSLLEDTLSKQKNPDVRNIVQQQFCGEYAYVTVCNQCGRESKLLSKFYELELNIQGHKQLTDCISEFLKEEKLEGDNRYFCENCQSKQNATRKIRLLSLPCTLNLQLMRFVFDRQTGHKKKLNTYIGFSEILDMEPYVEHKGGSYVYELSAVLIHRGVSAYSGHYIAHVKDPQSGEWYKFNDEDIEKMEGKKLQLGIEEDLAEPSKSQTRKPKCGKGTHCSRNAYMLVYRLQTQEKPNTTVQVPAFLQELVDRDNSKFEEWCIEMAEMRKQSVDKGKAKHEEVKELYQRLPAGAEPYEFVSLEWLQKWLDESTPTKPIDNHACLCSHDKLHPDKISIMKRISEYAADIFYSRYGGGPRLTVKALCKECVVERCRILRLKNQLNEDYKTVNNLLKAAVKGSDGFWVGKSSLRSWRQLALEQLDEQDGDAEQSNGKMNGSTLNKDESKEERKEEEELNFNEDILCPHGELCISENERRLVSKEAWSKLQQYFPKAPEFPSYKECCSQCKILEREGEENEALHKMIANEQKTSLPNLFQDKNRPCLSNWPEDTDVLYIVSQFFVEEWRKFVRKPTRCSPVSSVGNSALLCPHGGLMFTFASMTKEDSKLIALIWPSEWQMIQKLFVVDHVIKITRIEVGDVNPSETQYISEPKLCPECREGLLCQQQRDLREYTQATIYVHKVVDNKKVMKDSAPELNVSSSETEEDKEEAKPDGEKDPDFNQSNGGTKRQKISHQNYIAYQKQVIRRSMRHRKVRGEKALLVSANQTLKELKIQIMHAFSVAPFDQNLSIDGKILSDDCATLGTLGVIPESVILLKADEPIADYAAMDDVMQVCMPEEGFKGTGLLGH
# Procedure, shortened: as §1
# USP5 = biological target: T4, USP5 (UniProt P45974)
# T4 sequence (whole entry): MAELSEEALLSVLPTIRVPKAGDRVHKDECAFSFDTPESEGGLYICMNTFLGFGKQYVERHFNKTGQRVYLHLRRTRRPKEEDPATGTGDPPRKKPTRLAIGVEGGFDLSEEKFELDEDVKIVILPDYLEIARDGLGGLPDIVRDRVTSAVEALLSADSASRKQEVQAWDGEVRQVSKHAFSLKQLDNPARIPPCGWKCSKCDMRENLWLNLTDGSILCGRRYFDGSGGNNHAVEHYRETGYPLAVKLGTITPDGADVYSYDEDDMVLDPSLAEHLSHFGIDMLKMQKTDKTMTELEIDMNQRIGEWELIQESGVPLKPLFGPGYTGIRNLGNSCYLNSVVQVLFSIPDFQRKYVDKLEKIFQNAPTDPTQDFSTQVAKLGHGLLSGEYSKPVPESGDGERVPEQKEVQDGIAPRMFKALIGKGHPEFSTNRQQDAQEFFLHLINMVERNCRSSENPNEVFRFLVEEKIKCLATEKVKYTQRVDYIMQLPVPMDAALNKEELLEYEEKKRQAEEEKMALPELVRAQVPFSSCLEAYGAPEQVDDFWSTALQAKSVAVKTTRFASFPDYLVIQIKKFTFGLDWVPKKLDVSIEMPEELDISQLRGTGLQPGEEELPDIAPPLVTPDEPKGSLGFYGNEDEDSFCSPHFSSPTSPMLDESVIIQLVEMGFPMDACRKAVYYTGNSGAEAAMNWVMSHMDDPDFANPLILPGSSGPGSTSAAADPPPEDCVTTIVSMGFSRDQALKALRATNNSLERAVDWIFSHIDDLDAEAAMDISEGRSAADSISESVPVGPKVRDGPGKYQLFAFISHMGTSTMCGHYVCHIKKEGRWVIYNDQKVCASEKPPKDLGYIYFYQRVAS
# Procedure, shortened: as §1
# USP54 = USP54 (UniProt Q70EL1)
# Procedure, shortened: as §1
# USP7 = USP7 (UniProt Q93009)
# Procedure, shortened: as §1
# USP8 = biological target: T5, USP8 (UniProt P40818)
# T5 sequence (whole entry): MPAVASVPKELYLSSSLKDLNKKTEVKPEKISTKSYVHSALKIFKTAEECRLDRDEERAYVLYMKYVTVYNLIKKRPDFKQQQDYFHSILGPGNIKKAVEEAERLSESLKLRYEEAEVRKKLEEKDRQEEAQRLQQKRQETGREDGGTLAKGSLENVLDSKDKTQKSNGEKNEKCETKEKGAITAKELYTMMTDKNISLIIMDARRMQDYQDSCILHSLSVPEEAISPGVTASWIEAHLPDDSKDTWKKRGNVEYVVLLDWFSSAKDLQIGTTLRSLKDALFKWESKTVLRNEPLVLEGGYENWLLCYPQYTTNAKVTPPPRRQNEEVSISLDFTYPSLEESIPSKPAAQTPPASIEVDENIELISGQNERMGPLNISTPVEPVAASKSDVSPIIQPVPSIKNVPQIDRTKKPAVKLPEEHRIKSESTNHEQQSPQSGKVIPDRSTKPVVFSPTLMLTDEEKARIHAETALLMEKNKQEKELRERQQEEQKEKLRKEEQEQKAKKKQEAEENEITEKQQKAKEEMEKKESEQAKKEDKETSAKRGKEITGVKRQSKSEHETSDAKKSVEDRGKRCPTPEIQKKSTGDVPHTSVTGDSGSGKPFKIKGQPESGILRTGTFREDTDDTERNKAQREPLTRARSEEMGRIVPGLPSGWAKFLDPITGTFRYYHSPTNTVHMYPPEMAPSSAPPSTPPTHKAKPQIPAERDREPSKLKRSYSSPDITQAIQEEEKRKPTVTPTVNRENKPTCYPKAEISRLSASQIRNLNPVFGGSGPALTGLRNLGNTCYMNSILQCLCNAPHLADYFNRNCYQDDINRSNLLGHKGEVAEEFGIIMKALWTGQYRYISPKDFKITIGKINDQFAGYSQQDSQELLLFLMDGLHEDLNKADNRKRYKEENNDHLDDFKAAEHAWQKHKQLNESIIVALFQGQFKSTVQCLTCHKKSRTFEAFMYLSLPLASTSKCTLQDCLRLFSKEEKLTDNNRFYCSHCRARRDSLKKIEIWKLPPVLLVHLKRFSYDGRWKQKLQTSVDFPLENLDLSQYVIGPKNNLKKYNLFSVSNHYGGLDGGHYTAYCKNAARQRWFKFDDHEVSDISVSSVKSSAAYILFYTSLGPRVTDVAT
# Procedure, shortened: as §1
# Sequence of USP46 (P62068 whole entry): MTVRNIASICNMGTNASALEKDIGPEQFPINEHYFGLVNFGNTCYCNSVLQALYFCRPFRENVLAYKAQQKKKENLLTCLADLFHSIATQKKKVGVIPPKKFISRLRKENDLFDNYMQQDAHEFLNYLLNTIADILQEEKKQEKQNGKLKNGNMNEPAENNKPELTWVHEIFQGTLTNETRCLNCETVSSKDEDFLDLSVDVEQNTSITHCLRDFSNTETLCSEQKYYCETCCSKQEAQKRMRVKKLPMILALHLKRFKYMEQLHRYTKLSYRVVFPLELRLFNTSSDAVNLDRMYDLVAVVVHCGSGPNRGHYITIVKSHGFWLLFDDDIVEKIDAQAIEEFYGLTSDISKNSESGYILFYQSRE
# Sequence of USP54 (Q70EL1 whole entry): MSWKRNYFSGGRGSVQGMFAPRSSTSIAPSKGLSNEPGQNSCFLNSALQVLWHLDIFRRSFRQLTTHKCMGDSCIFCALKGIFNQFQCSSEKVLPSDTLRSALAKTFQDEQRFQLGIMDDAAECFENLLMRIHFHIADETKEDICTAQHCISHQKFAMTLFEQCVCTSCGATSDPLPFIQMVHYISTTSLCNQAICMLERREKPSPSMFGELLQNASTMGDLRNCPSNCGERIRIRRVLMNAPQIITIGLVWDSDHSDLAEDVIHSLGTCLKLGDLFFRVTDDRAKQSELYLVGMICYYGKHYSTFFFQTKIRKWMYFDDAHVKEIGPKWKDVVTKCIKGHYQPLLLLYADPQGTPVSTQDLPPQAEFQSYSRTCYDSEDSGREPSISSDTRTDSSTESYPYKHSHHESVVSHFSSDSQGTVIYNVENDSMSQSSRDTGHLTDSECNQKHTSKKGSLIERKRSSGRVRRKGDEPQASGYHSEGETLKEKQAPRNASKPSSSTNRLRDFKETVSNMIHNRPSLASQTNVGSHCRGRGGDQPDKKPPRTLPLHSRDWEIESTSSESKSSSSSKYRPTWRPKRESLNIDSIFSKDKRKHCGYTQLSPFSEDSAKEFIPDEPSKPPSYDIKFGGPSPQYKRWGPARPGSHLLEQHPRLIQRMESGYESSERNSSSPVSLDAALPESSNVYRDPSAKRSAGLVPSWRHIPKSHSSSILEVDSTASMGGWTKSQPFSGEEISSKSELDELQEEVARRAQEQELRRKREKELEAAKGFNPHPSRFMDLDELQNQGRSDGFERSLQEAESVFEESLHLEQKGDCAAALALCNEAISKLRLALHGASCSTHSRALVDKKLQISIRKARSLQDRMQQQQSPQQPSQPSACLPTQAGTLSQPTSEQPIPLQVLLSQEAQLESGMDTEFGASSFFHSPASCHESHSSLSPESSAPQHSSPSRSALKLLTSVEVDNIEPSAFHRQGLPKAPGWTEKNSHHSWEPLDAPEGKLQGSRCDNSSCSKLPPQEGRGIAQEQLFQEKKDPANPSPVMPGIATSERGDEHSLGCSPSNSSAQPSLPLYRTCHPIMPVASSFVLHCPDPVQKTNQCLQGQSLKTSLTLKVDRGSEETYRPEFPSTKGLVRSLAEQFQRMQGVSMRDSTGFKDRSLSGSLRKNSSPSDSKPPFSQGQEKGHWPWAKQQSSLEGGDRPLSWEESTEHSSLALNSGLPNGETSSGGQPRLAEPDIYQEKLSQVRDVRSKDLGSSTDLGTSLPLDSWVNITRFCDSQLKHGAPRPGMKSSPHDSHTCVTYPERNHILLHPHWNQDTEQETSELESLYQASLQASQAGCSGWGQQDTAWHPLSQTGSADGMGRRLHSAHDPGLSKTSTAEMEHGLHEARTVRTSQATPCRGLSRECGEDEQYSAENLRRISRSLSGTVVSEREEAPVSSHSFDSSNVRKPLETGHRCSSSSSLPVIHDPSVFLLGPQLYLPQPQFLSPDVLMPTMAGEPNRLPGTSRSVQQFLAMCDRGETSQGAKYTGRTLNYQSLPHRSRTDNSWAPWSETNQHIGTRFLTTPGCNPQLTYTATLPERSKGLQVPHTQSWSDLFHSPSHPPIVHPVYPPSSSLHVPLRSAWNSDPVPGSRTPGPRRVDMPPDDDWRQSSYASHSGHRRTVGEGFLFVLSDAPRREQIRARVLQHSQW
# Sequence of USP7 (Q93009 whole entry, looked up): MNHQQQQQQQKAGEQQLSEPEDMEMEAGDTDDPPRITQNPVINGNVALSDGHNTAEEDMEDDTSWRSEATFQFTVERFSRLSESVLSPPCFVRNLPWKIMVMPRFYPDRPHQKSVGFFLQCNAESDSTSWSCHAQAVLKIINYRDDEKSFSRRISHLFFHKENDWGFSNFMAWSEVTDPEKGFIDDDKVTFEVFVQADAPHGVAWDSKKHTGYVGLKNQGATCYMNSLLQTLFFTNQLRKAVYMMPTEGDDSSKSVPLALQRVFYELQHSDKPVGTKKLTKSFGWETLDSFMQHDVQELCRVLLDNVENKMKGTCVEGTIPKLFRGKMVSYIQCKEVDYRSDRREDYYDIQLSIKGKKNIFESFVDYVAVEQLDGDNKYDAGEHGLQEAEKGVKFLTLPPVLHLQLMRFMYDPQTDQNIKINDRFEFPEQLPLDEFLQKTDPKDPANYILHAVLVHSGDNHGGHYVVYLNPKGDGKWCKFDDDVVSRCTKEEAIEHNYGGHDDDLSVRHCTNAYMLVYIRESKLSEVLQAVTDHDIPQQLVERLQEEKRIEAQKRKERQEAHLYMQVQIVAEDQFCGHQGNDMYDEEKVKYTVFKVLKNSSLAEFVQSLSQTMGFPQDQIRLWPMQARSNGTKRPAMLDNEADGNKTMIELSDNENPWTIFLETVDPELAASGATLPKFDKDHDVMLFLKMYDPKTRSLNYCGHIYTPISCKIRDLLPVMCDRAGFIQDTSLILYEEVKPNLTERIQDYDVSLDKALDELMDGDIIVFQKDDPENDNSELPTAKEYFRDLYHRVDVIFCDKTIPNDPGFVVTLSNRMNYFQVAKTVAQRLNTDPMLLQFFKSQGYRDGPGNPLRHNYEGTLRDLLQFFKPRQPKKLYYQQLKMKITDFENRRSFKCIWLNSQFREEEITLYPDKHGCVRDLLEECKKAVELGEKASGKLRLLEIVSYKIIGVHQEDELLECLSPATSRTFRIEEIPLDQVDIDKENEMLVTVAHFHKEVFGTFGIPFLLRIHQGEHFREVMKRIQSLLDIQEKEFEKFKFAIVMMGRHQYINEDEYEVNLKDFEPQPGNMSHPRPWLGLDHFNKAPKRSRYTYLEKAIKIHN
structure (smiles),measurement,setting,value
Cc1ccccc1OCC(=O)N1CCN(C(=O)CCl)CC1,log2 ratio of Biotin-Ahx-Ub-VS probe labelling,USP42,0.258
same,log2 ratio of Biotin-Ahx-Ub-VS probe labelling,USP46,-0.329
same,log2 ratio of Biotin-Ahx-Ub-VS probe labelling,USP47,-1.19 (active)
same,log2 ratio of Biotin-Ahx-Ub-VS probe labelling,USP48,-0.356
same,log2 ratio of Biotin-Ahx-Ub-VS probe labelling,USP5,0.0461
same,log2 ratio of Biotin-Ahx-Ub-VS probe labelling,USP54,-0.923
same,log2 ratio of Biotin-Ahx-Ub-VS probe labelling,USP7,-0.701
same,log2 ratio of Biotin-Ahx-Ub-VS probe labelling,USP8,0.0472

# Reference: the supplement of paper PMC11732987, “Enantioselective OTUD7B fragment discovery through chemoproteomics screening and high-throughput optimisation” (Communications Chemistry, 2025)
